WRN inhibitor: blocks human WRN helicase. AID 651768. Potency, µM (series often up to 114 µM), inactives show top-dose activity change, negative = inhibition, most hits filed as inhibitors. 360,000 compounds, 0.46% hits. WRN helicase unwinding, fluorescent forked duplex, kinetic. Q14191; further: on the % scale 0 is the no-effect control and ±100 the full control effect; nearly all actives have a fitted effect of over 55% in size
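Screening of the MLSMR collection measured strand separation of a quenched forked DNA duplex (100 nM) by 20 nM WRN with 2 mM ATP, all final. Compounds were preincubated with enzyme 15 min at room temperature.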
Pol eta inh: inhibitors of human DNA polymerase eta | 390,000 compounds, 1.2% hits | Q9Y253 | recombinant Pol eta, fluorescent DNA replication assay | Potency, µM (titrated, usually from 114 µM), without a hit: at the top dose activity change, negative = inhibition, usual class: inhibitors | AID 588591; further: on the % scale 0 is the no-effect control and ±100 the full control effect
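Pol eta (10 nM) was preincubated with compounds for 15 min at room temperature, after which fluorescent replication substrate (50 nM final) was added to start the reaction. Fluorescence was read kinetically at 0 and 10 min.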
POLI inh: inhibitors of human DNA polymerase iota; Q9UNA4; Pol iota fluorescent replication assay, 10 min; Potency, µM (series often up to 115 µM), inactives show at the highest dose activity, negative = inhibition, actives largely listed as inhibitors; 390,000 compounds, 1% hits; AID 588590
Target sequence (Q9UNA4 whole entry, looked up): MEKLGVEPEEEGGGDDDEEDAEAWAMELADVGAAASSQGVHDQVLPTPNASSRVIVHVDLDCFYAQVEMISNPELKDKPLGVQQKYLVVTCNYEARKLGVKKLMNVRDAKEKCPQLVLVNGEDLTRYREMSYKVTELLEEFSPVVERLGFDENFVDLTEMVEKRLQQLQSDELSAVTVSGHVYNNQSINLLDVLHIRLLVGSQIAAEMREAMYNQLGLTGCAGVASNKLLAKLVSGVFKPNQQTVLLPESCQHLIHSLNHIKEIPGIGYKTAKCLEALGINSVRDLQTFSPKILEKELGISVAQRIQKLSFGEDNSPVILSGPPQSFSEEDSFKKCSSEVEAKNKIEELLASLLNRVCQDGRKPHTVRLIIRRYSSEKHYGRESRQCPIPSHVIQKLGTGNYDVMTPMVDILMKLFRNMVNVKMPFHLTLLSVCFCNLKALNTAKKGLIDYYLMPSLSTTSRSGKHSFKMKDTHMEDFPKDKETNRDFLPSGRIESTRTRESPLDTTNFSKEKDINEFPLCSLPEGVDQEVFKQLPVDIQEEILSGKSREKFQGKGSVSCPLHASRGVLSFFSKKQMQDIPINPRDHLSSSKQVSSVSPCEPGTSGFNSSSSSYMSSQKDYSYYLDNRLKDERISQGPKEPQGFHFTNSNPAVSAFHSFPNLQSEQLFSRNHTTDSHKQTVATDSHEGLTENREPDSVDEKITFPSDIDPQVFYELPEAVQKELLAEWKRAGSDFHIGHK
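Pol iota at 10 nM preincubated 15 min with compounds at room temperature; reaction started with fluorescent substrate, 50 nM final. Fluorescence read kinetically at 0 and 10 min; buffer-only wells as negative control.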
FEN1 inhibitor: inhibitors of human flap endonuclease 1; P39748; Recombinant FEN1 flap cleavage, fluorescence, 15 min; 390,000 compounds, 0.35% hits; AID 588795; Potency, µM (doses to about 114 µM), inactives show top-dose activity change, negative = inhibition, most hits filed as inhibitors; further: on the % scale 0 is the no-effect control and ±100 the full control effect; nearly all actives have a fitted effect of over 65% in size
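Recombinant FEN1 (10 nM) was preincubated with pin-transferred compounds for 15 min at room temperature, then flap DNA substrate (50 nM final) was added. Plates were read at 0 and 15 min, and normalized concentration–response data were fitted to a four-parameter Hill equation.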
Pol beta inh: blocks human DNA polymerase beta activity | P06746 | Pol beta primer extension/strand displacement, fluorescence kinetic | Potency, µM (titrated, usually from 114 µM), for the others: at the top dose activity change, negative = inhibition, most hits filed as inhibitors | 340,000 compounds, 1.3% hits; further: on the % scale 0 is the no-effect control and ±100 the full control effect
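Kinetic readout of DNA synthesis with strand displacement by Pol beta. Compound and 10 nM enzyme sit 15 min at room temperature; 50 nM substrate starts the reaction, read immediately and at 10 min.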
POLK inh: blocks human DNA polymerase kappa activity. Q9UBT6. purified Pol kappa, fluorescent DNA synthesis assay, 10 min. Potency, µM (highest dose often 107 µM), inactives show at the top dose activity, negative = inhibition, usual class: inhibitors. 400,000 compounds, 0.53% hits. AID 588579; further: on the % scale 0 is the no-effect control and ±100 the full control effect
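Kinetic fluorescence screen: compound preincubated 15 min RT with 10 nM enzyme; 50 nM substrate (final) initiates; reads at 0/10 min.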
* = called active by the depositor; ? = inconclusive; . = not tested or not shown; ! = a repeat was not active; [ ] = another dose, or the depositor's remark. This is a sample that favours compounds with a hit; in the whole collection about 2.4% have one here. The call rests on the fitted dose curve; in most records, active means well fitted curve in the direction sought with a large enough effect; inconclusive means small, poorly fitted or top-dose-only effect, or another doubt; inactive means no such curve, though single readings can be large; an effect the other way counts as inactive or inconclusive. Potency means the concentration at half of the fitted maximal effect.

SMILES	WRN inhibitor	Pol eta inh	POLI inh	FEN1 inhibitor	Pol beta inh	POLK inh
CN(CCO)c1cc(Sc2nc3ccccc3s2)c2nonc2c1[N+](=O)[O-]	?	-14.2%	22.4µM*	-29.0%	7.7%	-16.1%
Cc1c(Cl)cccc1-n1ncc(C(=O)NCCN2CCN(C)CC2)c1C1CCN(C(=O)OC(C)(C)C)CC1	.	-16.3%	32.5%	-3.9%	29.0%	4.7%
Cc1cc(C)cc(NC(=O)Cn2c(=O)oc3cc(S(=O)(=O)N4CCCC4)ccc32)c1	.	.	-28.7%	-3.9%	?	0.8%
Cc1ccc(S(=O)(=O)N2CCN(c3nc(-n4ccnn4)nc4ccccc34)CC2)cc1	.	.	10.3%	-3.4%	.	7.1%
CCOc1ccccc1C(=O)NCC(c1ccc(N(C)C)cc1)N1CCc2ccccc21 (centres undefined)	.	-17.0%	4.9%	-9.8%	0.0%	-0.8%[60.1 µM]
CCc1ccc(NC(=O)CSc2nc(-c3cccc(OC)c3)nc3c2Cc2c(CO)cnc(C)c2O3)cc1	.	-12.6%	?	6.6%	?	-2.6%
O=C(N/N=C\C=C\c1ccco1)c1cncc(Br)c1	?	?	20µM*	-15.2%	?	89.1µM*
COCCn1c(=O)c(-c2ccc(Cl)cc2)nc2cnc(Nc3ccccc3)nc21	.	.	.	.	.	0.4%[60.1 µM]
CN(C)c1ccc(/C=C/c2ccnc3c(Cl)ccc(Cl)c23)cc1	.	.	?	1.6%	.	-21.5%
Cc1ccc(NC(=O)CSc2nc(=O)n(CCN3CCOCC3)c3c2CCC3)c(C)c1	.	2.4%	5.2%	-9.2%	0.7%	-1.0%[60.1 µM]
CC(=O)OCON[N+]([O-])=NC1CCCCC1	.	.	-10.1%	-18.9%	.	1.3%
CN(C)CCOc1ncnc2c1oc1ccccc12	2.9%	-15.3%	19.6%	4.6%	17.2%	-2.7%
CC1(C)C(=O)Nc2ccccc2N1C(=O)COC(=O)C12CC3CC(CC(O)(C3)C1)C2	-4.6%[11.6 µM]	14.1µM*	50.1µM*	-12.0%	20µM*	?
O=C(c1cnccn1)N1CCC2(CCCN(Cc3nccs3)C2)CC1	.	.	.	.	.	1.6%[60.1 µM]
COc1ccc2c(c1)c(=O)oc1cc(OCC(=O)N3CCC(C)CC3)ccc12	?	79.4µM*	17.8µM*	?	22.4µM*	?
CS(=O)(=O)C1=NSC2=NC(=O)/C(=C\c3ccc(OC(=O)c4ccco4)c(Br)c3)C(=N)N21	?	50.1µM*	?	?	?	-28.6%
O=C(O)c1ccc(S(=O)(=O)N(Cc2ccccc2)Cc2ccccc2)cc1	2.7%[57.1 µM]	3.2%	-9.6%	-11.9%	8.1%	-6.8%
Cc1ccc2c(CNCCc3ccccc3)c(C(=O)O)n(Cc3ccccc3C)c2c1	.	-6.2%	6.9%	15.0%	-2.2%	0.0%
CC[C@@H]1Cn2c(c3nc(-c4cc(Cl)cc(Cl)c4Cl)nc-3n(C)c2=O)N1	.	.	.	.	.	2.7%[60.1 µM]
COc1ccc(-c2coc3c(C)c4oc(=O)c(CCC(=O)O)c(C)c4cc23)cc1	?	50.1µM*	?	-32.1%	?	-40.9%
CCC(=O)C1=C(c2ccc(F)cc2)N(C(=O)CC)n2c(nnc2C2CCCCC2)S1	.	-15.2%	-4.4%	8.3%	-2.1%	-0.3%[60.1 µM]
CN(C)c1nc(=NCc2cccs2)ss1	22.4µM*	1.3%	11.7%	-5.5%	.	-1.7%
CCN1/C(=C/c2ccc3cccc(C)c3[n+]2CC)Sc2ccccc21	?	-16.9%	?	39.8µM*	50.1µM*	-9.9%
CCOC(=O)Cc1cc(=O)n2[nH]c(-c3ccc(C)cc3)cc2n1	-17.2%[57.1 µM]	?	79.4µM*	-5.4%	22.4µM*	-37.9%
O=C(O)/C=C/C(=O)Nc1ccc(Cl)c(C(=O)O)c1	-2.3%	44.7µM*	?	3.7%	?	-29.7%
SMILES	WRN inhibitor	Pol eta inh	POLI inh	FEN1 inhibitor	Pol beta inh	POLK inh
Oc1c(Br)cc(Br)cc1CNc1cccc2cccnc12	-3.0%[11.6 µM]	-17.8%	?	?	44.7µM*	?
Cc1nn2c(=O)cc(COC(=O)c3cccc(NC(=O)c4cccs4)c3)nc2s1	.	10.4%	7.3%	16.8%	-0.6%	-8.5%[60.1 µM]
O=C(O)CCCCC1CCSS1 (centres undefined)	-20.8%	-0.2%	19.5%	-10.0%	1.12µM*	6.7µM*!
CCOc1ccc2oc(C(=O)NNC(=O)c3ccccc3O)c(C)c2c1	0.7%[11.6 µM]	79.4µM*	?	0.9%	.	-23.3%
CCc1c(C)nc2nc(-c3ccccc3)nn2c1NCc1ccc(C)cc1	.	-6.4%	1.4%	-16.6%	?	-10.6%
CC(=O)Nc1ccc(S(=O)(=O)NCCC(=O)OCC(=O)N2CCN(C(=O)c3ccco3)CC2)cc1	?	?	44.7µM*	-1.7%	44.7µM*	-32.1%
Cc1cc(NC(=O)Cn2c(=O)oc3cc(S(=O)(=O)N4CCCC4)ccc32)ccc1Br	.	-20.5%	-2.7%	-2.6%	12.6µM*	1.9%[60.1 µM]
O=C(CC1N=C2c3ccccc3N=C(SCc3ccc(F)cc3)N2C1=O)NCc1ccco1 (centres undefined)	-26.1%	-8.1%	17.4%	2.7%	50.1µM*	-6.1%
CN(C)c1ccc(/C=C2\Cc3ccccc3C2=O)cc1	.	.	18.2%	8.5%	.	1.1%
CCc1ccccc1-n1cnc2cc(C(=O)NC3CCCCCC3)ccc21	.	-21.2%	27.7%	-16.8%	0.0%	-4.9%[60.1 µM]
COc1cc(NC(=O)CSc2ccc(-c3sc(-c4ccccc4)nc3C)nn2)cc(OC)c1	.	-19.8%	?	10.9%	-0.3%	?
CCn1c(C)cc(/C=C2\SC(=O)N(CC(=O)Nc3ccc(C)c(C)c3)C2=O)c1C	5.0%	-16.9%	1.8%	-2.1%	1.0%	-0.6%
O=C(O)c1ccccc1-c1ccc(/C=C2\SC(=O)N(c3ccccc3)C2=O)o1	-5.7%[11.6 µM]	?	?	-14.3%	?	-24.3%
CCCCCc1c2c(cc(O)c1C(=O)O)OC(=O)c1c(cc(OC)cc1C(=O)CCCC)O2	?	79.4µM*	?	-21.9%	50.1µM*	?
COCCn1c(SCc2nc3sc(C(=O)OC)c(C)c3c(=O)[nH]2)nc2ccccc21	-5.5%	?	3.6%	-13.1%	-4.9%	-1.0%
Nc1ccc(-c2nc3ccc(-c4nc5ccc(N)cc5[nH]4)cc3[nH]2)cc1	.	6.31µM*	3.98µM*	35.5µM*	1.41µM*	2.67µM*
Nc1ccc(-c2nc3ccccc3[nH]2)cc1	-6.5%	-20.5%	23.4%	6.6%	?	-0.6%
COc1ccc(NC(=O)N2CCCC3(CCN(S(=O)(=O)c4ccccc4)CC3)C2)cc1	.	.	.	.	.	0.9%[60.1 µM]
CSc1cccc(NC(=O)CN(c2ccccc2)S(=O)(=O)N(C)C)c1	-18.2%	?	?	7.4%	10µM*	-16.8%
